# Measurements reported in PubChem BioAssay.
# Active and inactive are the calls of the source.
# Tests used:
# [1] = binders of probe aFSTL3 on microarray, primary screen, stem cell growth factor project, biochemical, small-molecule microarray, fluorescence 635/667 (AID 1064); conditions: higher = more signal;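 note: measures binding of the biotinylated anti-FSTL3 antibody to printed compounds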
# [2] = binders from COS7 lysate, DM2A8 probe, primary screen, torsin A project, cell lysate, small-molecule microarray, fluorescence 635/667 (AID 1065); conditions: higher = more signal, COS7 lysate expressing mutant human TOR1A
# [3] = binders of probe aFGF2 on microarray, primary screen, stem cell growth factor project, biochemical, small-molecule microarray, fluorescence 635/667 (AID 1067); conditions: higher = more signal;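 note: measures binding of biotinylated aFGF2 protein to printed compounds on slides; z-score merges feature fluorescence and signal-to-noise across triplicate slides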
# [4] = binders of probe aFGF10 on microarray, primary screen, stem cell growth factor project, biochemical, small-molecule microarray, fluorescence 635/667 (AID 1071); conditions: higher = more signal;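 note: score merges 667 nm spot intensity and signal to noise from triplicate slides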
# [5] = biological target: Neurogenic locus notch homolog protein 2 (Homo sapiens) (UniProt Q04721); experiment: Notch2 binders on small-molecule microarrays, primary screen, biochemical, small-molecule microarray, 635 nm fluorescence, stem cell growth factors (AID 1073); conditions: Notch2 binding, higher = more signal
# [6] = biological target: Pro-neuregulin-1, membrane-bound isoform (Homo sapiens) (UniProt Q02297); experiment: NRG1 binders on small-molecule microarrays, primary screen, psychiatric disease protein project, biochemical, small-molecule microarray, fluorescence 635/667 (AID 1075); conditions: NRG1 binding, 635 nm fluorescence, higher = more signal;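 note: score combines 667 nm spot fluorescence with signal to noise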
# [7] = system: Neuregulin-1 EGF-like domain; experiment: binders of neuregulin-1 EGF-like domain, primary screen, biochemical, small-molecule microarray, 635 nm fluorescence (AID 1081); conditions: small-molecule microarray binding, higher = more signal;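 note: binding of the protein to compounds printed on small-molecule microarray slides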
# [8] = FRG1 promoter luciferase signal modulators, primary screen, FRG1 inhibition for FSHD, cell-based, C2C12 myotubes, firefly/Renilla luciferase, luminescence (AID 1084); conditions: higher = more signal, called active from +8 up or from −8 down
# [9] = binders of probe aFST on microarray, primary screen, stem cell growth factor project, biochemical, small-molecule microarray, fluorescence 635/667 (AID 1086); conditions: higher = more signal;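 note: score merges 667 nm fluorescence with signal-to-noise of each printed compound spot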
# [10] = binders of probe aHhip on microarray, primary screen, stem cell growth factor project, biochemical, small-molecule microarray, fluorescence 635/667 (AID 1087); conditions: higher = more signal;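 note: score merges spot fluorescence at 667nm with spot signal to noise ratio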
# Pro-neuregulin-1, membrane-bound isoform (Homo sapiens), sequence (Q02297 whole entry, looked up, the tested form may be a part, canonical isoform): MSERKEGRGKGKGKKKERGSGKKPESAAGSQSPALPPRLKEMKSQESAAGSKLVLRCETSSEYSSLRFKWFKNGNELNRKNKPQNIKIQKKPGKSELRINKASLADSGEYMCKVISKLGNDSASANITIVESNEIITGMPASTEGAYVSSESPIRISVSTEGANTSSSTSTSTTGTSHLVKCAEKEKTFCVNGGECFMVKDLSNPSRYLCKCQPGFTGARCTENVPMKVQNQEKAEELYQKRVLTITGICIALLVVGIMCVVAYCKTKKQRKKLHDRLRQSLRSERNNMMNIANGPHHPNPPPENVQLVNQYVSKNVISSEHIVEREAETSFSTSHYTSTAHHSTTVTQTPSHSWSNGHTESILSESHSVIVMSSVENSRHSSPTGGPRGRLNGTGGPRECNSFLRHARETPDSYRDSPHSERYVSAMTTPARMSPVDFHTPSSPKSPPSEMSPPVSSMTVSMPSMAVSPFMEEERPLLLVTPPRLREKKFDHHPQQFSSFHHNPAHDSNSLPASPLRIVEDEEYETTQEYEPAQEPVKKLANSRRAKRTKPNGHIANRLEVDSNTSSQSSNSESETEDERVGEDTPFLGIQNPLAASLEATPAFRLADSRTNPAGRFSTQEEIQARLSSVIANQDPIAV
# Neurogenic locus notch homolog protein 2 (Homo sapiens), sequence (Q04721 whole entry, looked up, canonical isoform): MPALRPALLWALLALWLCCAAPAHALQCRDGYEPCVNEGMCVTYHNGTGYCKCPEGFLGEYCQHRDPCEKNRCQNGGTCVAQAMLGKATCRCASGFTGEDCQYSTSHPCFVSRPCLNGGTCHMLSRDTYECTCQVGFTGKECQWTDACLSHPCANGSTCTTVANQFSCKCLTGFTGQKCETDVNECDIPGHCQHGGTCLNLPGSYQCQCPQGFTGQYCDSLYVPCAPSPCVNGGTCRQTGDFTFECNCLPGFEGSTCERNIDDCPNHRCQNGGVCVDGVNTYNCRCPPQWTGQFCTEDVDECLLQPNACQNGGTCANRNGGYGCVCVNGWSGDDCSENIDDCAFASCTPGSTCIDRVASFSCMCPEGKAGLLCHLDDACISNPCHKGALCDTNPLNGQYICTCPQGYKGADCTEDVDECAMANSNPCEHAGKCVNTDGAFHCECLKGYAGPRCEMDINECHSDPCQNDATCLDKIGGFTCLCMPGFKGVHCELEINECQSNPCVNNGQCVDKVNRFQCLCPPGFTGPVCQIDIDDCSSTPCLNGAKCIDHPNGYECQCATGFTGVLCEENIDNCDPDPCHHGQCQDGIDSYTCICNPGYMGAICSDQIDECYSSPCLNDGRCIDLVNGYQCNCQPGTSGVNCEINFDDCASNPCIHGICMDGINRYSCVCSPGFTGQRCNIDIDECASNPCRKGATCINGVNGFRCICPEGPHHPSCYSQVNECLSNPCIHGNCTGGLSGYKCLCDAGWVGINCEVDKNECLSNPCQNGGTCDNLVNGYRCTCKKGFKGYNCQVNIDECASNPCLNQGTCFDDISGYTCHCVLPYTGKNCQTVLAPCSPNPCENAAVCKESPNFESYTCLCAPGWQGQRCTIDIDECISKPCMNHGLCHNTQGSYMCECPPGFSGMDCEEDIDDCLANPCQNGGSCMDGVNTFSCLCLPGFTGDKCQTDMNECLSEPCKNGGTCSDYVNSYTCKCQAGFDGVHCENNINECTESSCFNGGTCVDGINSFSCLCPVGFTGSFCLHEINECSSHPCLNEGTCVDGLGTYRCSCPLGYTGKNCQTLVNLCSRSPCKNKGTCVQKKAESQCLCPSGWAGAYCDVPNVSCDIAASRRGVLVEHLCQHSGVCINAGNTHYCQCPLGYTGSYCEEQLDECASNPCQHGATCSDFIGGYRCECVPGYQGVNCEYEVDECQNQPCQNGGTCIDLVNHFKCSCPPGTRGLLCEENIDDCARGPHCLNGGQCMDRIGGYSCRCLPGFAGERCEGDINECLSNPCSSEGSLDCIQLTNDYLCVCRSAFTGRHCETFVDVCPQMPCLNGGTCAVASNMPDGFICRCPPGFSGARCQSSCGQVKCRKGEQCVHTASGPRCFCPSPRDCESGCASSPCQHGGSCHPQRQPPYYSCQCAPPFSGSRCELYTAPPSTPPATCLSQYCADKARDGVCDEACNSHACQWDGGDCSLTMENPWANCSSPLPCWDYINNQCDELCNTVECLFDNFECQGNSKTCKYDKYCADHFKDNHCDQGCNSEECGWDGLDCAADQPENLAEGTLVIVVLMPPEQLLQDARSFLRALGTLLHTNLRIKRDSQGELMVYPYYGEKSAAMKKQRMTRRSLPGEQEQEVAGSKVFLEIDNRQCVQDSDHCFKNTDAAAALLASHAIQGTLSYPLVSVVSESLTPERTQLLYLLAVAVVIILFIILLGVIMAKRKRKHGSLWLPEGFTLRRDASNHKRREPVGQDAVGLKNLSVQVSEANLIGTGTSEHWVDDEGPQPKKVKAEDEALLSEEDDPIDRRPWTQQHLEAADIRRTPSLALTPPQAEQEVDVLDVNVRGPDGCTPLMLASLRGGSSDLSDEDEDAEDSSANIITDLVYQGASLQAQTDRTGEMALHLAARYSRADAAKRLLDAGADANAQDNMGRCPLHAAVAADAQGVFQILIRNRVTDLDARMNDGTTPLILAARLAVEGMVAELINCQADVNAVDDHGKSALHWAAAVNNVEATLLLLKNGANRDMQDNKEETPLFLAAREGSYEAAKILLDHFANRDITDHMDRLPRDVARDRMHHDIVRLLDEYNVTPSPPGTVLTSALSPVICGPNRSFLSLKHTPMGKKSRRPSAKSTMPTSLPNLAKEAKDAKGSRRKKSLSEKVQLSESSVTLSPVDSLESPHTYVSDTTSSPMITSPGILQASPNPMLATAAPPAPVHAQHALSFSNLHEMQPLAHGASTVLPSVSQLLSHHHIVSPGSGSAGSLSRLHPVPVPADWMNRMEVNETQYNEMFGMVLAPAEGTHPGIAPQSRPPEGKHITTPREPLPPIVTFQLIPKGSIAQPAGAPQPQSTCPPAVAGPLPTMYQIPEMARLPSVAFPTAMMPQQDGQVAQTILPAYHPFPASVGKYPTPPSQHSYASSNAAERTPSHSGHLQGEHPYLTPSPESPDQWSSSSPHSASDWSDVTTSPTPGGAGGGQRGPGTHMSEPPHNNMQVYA
Structure (SMILES),composite z-score [1],composite z-score [2],composite z-score [3],composite z-score [4],composite z-score [5],composite z-score [6],composite z-score [7],z-score [8],composite z-score [9],composite z-score [10]
O=C(C=C(CC(O)c1cccc(Cl)c1)OCCF)OCCF (stereo not given),0.876,-0.824,-0.154,-0.694,-1.02,-0.0066,-0.19,-4.54 (inactive),0.0462,0.0596
CC(C)N1CC=CC23O[C@@H]4C=CCOC(=O)[C@@H]4[C@H]2C(=O)N(CCCCCCO)[C@@H]3C1=O (stereo not given in full),-0.895,-0.775,-0.237,1.07,-0.697,-0.126,1.47,0.213 (inactive),-0.588,-0.949
COCCOC(=O)N1C(=O)[C@@]2(c3cc(C#Cc4ccc(OC)cc4)ccc31)[C@H](C(=O)N1CCc3cc(OC)c(OC)cc3C1)[C@H]1C(=O)O[C@H](c3ccccc3)[C@H](c3ccccc3)N1[C@@H]2c1ccc(OCCO)cc1,-0.172,0.454,-0.0567,0.452,1.22,0.62,1.16,1.36 (inactive),0.0478,0.0623
COCC1=C([C@H](O)CCc2ccccc2)[C@H](CO)[C@@H]2C(=O)N(C)C(=O)[C@@H]2C1,-0.479,0.24,-0.235,0.367,0.396,0.378,0.15,-2.22 (inactive),-0.0346,-0.226
CC(C)NC(=O)[C@@]1(Cc2ccccc2I)c2ccccc2C(=O)N(Cc2ccccc2C(F)(F)F)[C@H]1c1ccc(CO)cc1,0.695,0.44,-0.0316,-0.0029,0.234,1.71,1.21,-2.61 (inactive),0.0674,0.533
CC(C)(C)N1CC=CC23O[C@@H]4C=CCCOC(=O)C4[C@H]2C(=O)N(CCCO)[C@@H]3C1=O (stereo not given in full),0.248,-0.527,-0.181,-0.642,-1.5,-0.509,-0.174,0.489 (inactive),-0.383,-0.0994
CO[C@H]1O[C@H](CO)[C@@H](OC(=O)Nc2ccc(C(F)(F)F)cc2)[C@H](OC(=O)Nc2ccccc2)[C@H]1OC(=O)Nc1ccccc1,0.113,0.745,0.233,1.15,1.58,1.72,1.3,2.74 (inactive),1.07,-0.105
COc1ccc([Si](C)(C)[C@@H]2[C@@H](CC(=O)N(CCO)Cc3ccccc3)O[C@]3(C(=O)N(C)c4c(Br)cc(C)cc43)[C@H]2C)cc1,-0.106,-0.0018,-0.13,0.33,-0.561,0.679,0.508,-3.19 (inactive),-0.051,0.0052
COc1ccc([Si](C)(C)[C@@H]2[C@@H](CC(=O)N3Cc4ccccc4C[C@H]3CO)O[C@]3(C(=O)N(Cc4cccc(N5CCCCC5=O)c4)c4ccccc43)[C@H]2C)cc1,-0.429,0.569,0.0207,0.494,0.523,0.69,0.899,-2.18 (inactive),0.272,-0.0994
C[C@]12C(=O)N(CCCCCO)[C@@H]3C(=O)N(c4ccc(Cl)cc4)CC=CC31O[C@@H]1/C=C\CCCOC(=O)C12 (stereo not given in full),0.302,-1.54,-0.221,-1.14,-0.76,-0.254,0.655,0.803 (inactive),-0.733,-0.28
Cc1ccc(F)cc1S(=O)(=O)N[C@@H]1CCN(C(=O)c2ccc(OC(C)C)cc2)C1,-0.473,-0.414,-0.131,0.859,0.957,-0.129,0.602,-3.78 (inactive),0.475,-0.258
NC(=O)NCC#Cc1ccc2c(c1)[C@]1(C(=O)N2)[C@H](c2ccc(O)cc2)N2[C@H](c3ccccc3)[C@H](c3ccccc3)OC(=O)[C@H]2[C@@H]1C(N)=O,0.373,-1.07,-0.0925,-0.568,-0.847,-0.283,0.266,-1.07 (inactive),-0.139,0.202
COC(=O)[C@H]1N=C(c2ccc(OCCCO)cc2)O[C@H]1c1ccccc1CN=[N+]=[N-],1.03,-0.872,0.0544,-0.202,-0.525,0.526,0.591,4.14 (inactive),0.906,0.334
